{"source": "PubChem BioAssay AID651610", "about": "(Broad Institute, 2012)", "assay": "inhibitors of HIV-1 Env-driven cell-cell fusion, primary screen, HeLa-JRFL effector, CEM21 target cells, luciferase (AID 651610);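 further: 0% = plate neutral controls and 100% = maraviroc near 300 nM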", "settings": "stronger effect = higher value", "note": "Where “and” joins values, the source holds several entries; their conditions need not be identical. Equal values may be shown once. In all, about 360,000 compounds went through this assay and about 3,900 (1.1%) were called active. Only a selection was taken, and actives are over-represented in it overall. Values without a mark were called inactive.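 How the source made its calls: active means mean replicate inhibition score of at least 50 and every replicate individually at or above 50; inconclusive means only one of the two criteria met; inactive means mean below 50 and not all replicates reaching 50.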"}
{"smiles": "O=C(NCc1ccco1)c1cc2sccc2n1Cc1ccc(F)cc1", "values": [{"measurement": "inhibition", "setting": "at 16.7 µM unless noted", "result": "20.8% [at 12.3 µM]"}]}
{"smiles": "O=C(Cc1ccc(-n2c(=O)c3sccc3n(Cc3ccc(F)cc3)c2=O)cc1)NCc1ccco1", "values": [{"measurement": "inhibition", "setting": "at 16.7 µM unless noted", "result": "0.234% [at 12.3 µM]"}]}
{"smiles": "O=C(CN1CCOCC1)NCC[C@H]1CC[C@@H](NC(=O)Nc2ccc(Cl)cc2)[C@@H](CO)O1", "values": [{"measurement": "inhibition", "setting": "at 16.7 µM unless noted", "result": 2.67, "unit": "%"}]}
{"smiles": "O=C(NCc1ccco1)c1ccc(Cn2c(=O)c3sccc3n(Cc3ccc(F)cc3)c2=O)cc1", "values": [{"measurement": "inhibition", "setting": "at 16.7 µM unless noted", "result": "78.1% [at 12.3 µM] (active)"}]}
{"smiles": "CCOC(=O)C(C)Oc1cccc2c(=O)n(CC(=O)N3CCc4ccccc43)ccc12", "note": "(centres undefined)", "values": [{"measurement": "inhibition", "setting": "at 16.7 µM unless noted", "result": "-10.8% [at 12.3 µM]"}]}
{"smiles": "COc1ccc(S(=O)(=O)Nc2ccc3c(c2)C(=O)N([C@@H](C)CO)C[C@H](C)[C@@H](CN(C)C(=O)NC(C)C)OCCCC[C@H](C)O3)cc1", "values": [{"measurement": "inhibition", "setting": "at 16.7 µM unless noted", "result": 1.4, "unit": "%"}]}
{"smiles": "O=C(N[C@@H]1CC[C@H](CCn2cc(-c3ccccn3)nn2)O[C@@H]1CO)c1ccccc1", "values": [{"measurement": "inhibition", "setting": "at 16.7 µM unless noted", "result": 12.1, "unit": "%"}]}
{"smiles": "COC(=O)COc1cccc2c(=O)n(CC(=O)NCc3ccccc3)ccc12", "values": [{"measurement": "inhibition", "setting": "at 16.7 µM unless noted", "result": "-188% [at 12.3 µM]"}]}
{"smiles": "CCOC(=O)C(C)Oc1cccc2c(=O)n(CC(=O)NCCc3ccc(OC)c(OC)c3)ccc12", "note": "(centres undefined)", "values": [{"measurement": "inhibition", "setting": "at 16.7 µM unless noted", "result": "88.4% [at 12.3 µM] (active)"}]}
{"smiles": "C[C@@H]1CN([C@H](C)CO)C(=O)Cc2cc(NS(=O)(=O)c3cccs3)ccc2O[C@@H]1CN(C)C(=O)Nc1ccc(F)cc1", "values": [{"measurement": "inhibition", "setting": "at 16.7 µM unless noted", "result": -7.97, "unit": "%"}]}
{"smiles": "C[C@@H]1CN([C@H](C)CO)C(=O)c2cc(NC(=O)Nc3cccc4ccccc34)ccc2O[C@@H](C)CCCCO[C@H]1CN(C)S(=O)(=O)c1cccs1", "values": [{"measurement": "inhibition", "setting": "at 16.7 µM unless noted", "result": 15.1, "unit": "%"}]}
{"smiles": "CCCCCc1c(-c2ccc(OC)c(OC)c2)ncn1CCc1ccccc1OC", "values": [{"measurement": "inhibition", "setting": "at 16.7 µM unless noted", "result": "49.2% [at 12.3 µM]"}]}
{"smiles": "CCCCCc1c(-c2cccc(Br)c2)ncn1CCc1ccccc1OC", "values": [{"measurement": "inhibition", "setting": "at 16.7 µM unless noted", "result": "11.9% [at 12.3 µM]"}]}
{"smiles": "CCCCCc1c(Cc2ccccc2)ncn1CCc1ccccc1OC", "values": [{"measurement": "inhibition", "setting": "at 16.7 µM unless noted", "result": "109% [at 12.3 µM] (active)"}]}
{"smiles": "O=C(C[C@H]1C[C@H]2c3cc(NC(=O)CC4CC4)ccc3O[C@H]2[C@H](CO)O1)NCc1ccccc1", "values": [{"measurement": "inhibition", "setting": "at 16.7 µM unless noted", "result": 8.72, "unit": "%"}]}
{"smiles": "CC(=O)C1=C(C)N(Cc2ccc(Cl)cc2)C(=S)NC1c1ccc(F)cc1", "note": "(centres undefined)", "values": [{"measurement": "inhibition", "setting": "at 16.7 µM unless noted", "result": "62.3% [at 12.3 µM] (active)"}]}
{"smiles": "COC(=O)C1=C(C)N(Cc2ccc(F)cc2)C(=S)NC1c1cccc(Cl)c1", "note": "(centres undefined)", "values": [{"measurement": "inhibition", "setting": "at 16.7 µM unless noted", "result": "34.2% [at 12.3 µM]"}]}
{"smiles": "CC(=O)C1=C(C)N(Cc2ccccc2)C(=S)NC1c1cccc(Br)c1", "note": "(centres undefined)", "values": [{"measurement": "inhibition", "setting": "at 16.7 µM unless noted", "result": "0.027% [at 12.3 µM]"}]}
{"smiles": "C[C@@H]1CCCCO[C@@H](CN(C)S(=O)(=O)c2cccs2)[C@@H](C)CN([C@H](C)CO)C(=O)c2cc(NC(=O)Nc3ccc4c(c3)OCO4)ccc2O1", "values": [{"measurement": "inhibition", "setting": "at 16.7 µM unless noted", "result": 4.87, "unit": "%"}]}
{"smiles": "COCC(=O)Nc1ccc2c(c1)C(=O)N(C)C[C@H](OC)[C@@H](C)CN(C(=O)Cc1cccnc1)[C@@H](C)CO2", "values": [{"measurement": "inhibition", "setting": "at 16.7 µM unless noted", "result": 0.828, "unit": "%"}]}
{"smiles": "CCc1ccc(N(CC)c2ncnc3nc[nH]c23)cc1", "values": [{"measurement": "inhibition", "setting": "at 16.7 µM unless noted", "result": "55.5% [at 12.3 µM] (active)"}]}
{"smiles": "S=c1c2[nH]cnc2ncn1CCSc1ncnc2nc[nH]c12", "values": [{"measurement": "inhibition", "setting": "at 16.7 µM unless noted", "result": "-6.63% [at 12.3 µM]"}]}
{"smiles": "CCC(=O)N1[C@H](C(=O)NCc2ccc(F)cc2)[C@@H](CO)[C@@H]2Cn3c(ccc(C4=CCCCC4)c3=O)[C@@H]21", "values": [{"measurement": "inhibition", "setting": "at 16.7 µM unless noted", "result": 22.3, "unit": "%"}]}
{"smiles": "C[C@@H]1CCCCO[C@@H](CN(C)Cc2ccncc2)[C@@H](C)CN([C@@H](C)CO)C(=O)c2cc(N(C)C)ccc2O1", "values": [{"measurement": "inhibition", "setting": "at 16.7 µM unless noted", "result": 12.4, "unit": "%"}]}
{"smiles": "Brc1ccc2ncnc(NCc3cccnc3)c2c1", "values": [{"measurement": "inhibition", "setting": "at 16.7 µM unless noted", "result": "43.2% [at 12.3 µM]"}]}
{"smiles": "O=C(O)CCCCCNc1ncnc2ccc(Br)cc12", "values": [{"measurement": "inhibition", "setting": "at 16.7 µM unless noted", "result": "26.9% [at 12.3 µM]"}]}
{"smiles": "C=CCNc1ncnc2ccc(Br)cc12", "values": [{"measurement": "inhibition", "setting": "at 12.3 µM", "result": "92.8% (active)"}, {"measurement": "inhibition", "setting": "at 16.7 µM", "result": "9.63% and 27.5%"}]}
{"smiles": "CN1CCN(C(=O)C[C@H]2C[C@H]3c4cc(NC(=O)Nc5ccccc5F)ccc4O[C@H]3[C@H](CO)O2)CC1", "values": [{"measurement": "inhibition", "setting": "at 16.7 µM unless noted", "result": -13.6, "unit": "%"}]}
{"smiles": "COc1ccccc1CNC(=O)C[C@@H]1C[C@@H]2c3cc(NC(=O)C4CCOCC4)ccc3O[C@@H]2[C@@H](CO)O1", "values": [{"measurement": "inhibition", "setting": "at 16.7 µM unless noted", "result": -2.64, "unit": "%"}]}
{"smiles": "O=C(Nc1ccc(CN2CCOCC2)cc1)c1cc(Cl)ccc1Cl", "values": [{"measurement": "inhibition", "setting": "at 16.7 µM unless noted", "result": "-16% [at 12.3 µM]"}]}
{"smiles": "CCOC(=O)N1CCN(Cc2nc3cc(NC(C)=O)ccc3n2C)CC1", "values": [{"measurement": "inhibition", "setting": "at 16.7 µM unless noted", "result": "9.8% [at 12.3 µM]"}]}
{"smiles": "Cn1c(CN2CCOCC2)nc2cc(NC(=O)c3ccc(Cl)cc3)ccc21", "values": [{"measurement": "inhibition", "setting": "at 16.7 µM unless noted", "result": "66.4% [at 12.3 µM] (active)"}]}
{"smiles": "CNC[C@@H]1Oc2cc(-c3ccccc3OC)ccc2S(=O)(=O)N([C@@H](C)CO)C[C@H]1C", "values": [{"measurement": "inhibition", "setting": "at 16.7 µM unless noted", "result": -40.9, "unit": "%"}]}
{"smiles": "CCCNC(=O)N(C)C[C@H]1Oc2cc(-c3ccncc3)ccc2S(=O)(=O)N([C@H](C)CO)C[C@H]1C", "values": [{"measurement": "inhibition", "setting": "at 16.7 µM unless noted", "result": -10.2, "unit": "%"}]}
{"smiles": "CC(=O)c1c(C)[nH]c(C(=O)OCC(=O)Nc2c(C)cccc2C)c1C", "values": [{"measurement": "inhibition", "setting": "at 16.7 µM unless noted", "result": "76.4% [at 12.3 µM] (active)"}]}
{"smiles": "CC(=O)c1c(C)[nH]c(C(=O)OCC(=O)NCCC(C)C)c1C", "values": [{"measurement": "inhibition", "setting": "at 16.7 µM unless noted", "result": "38.2% [at 12.3 µM]"}]}
{"smiles": "CC(=O)c1c(C)[nH]c(C(=O)OCC(=O)Nc2cc(S(=O)(=O)N3CCCCC3)ccc2C)c1C", "values": [{"measurement": "inhibition", "setting": "at 16.7 µM unless noted", "result": "0.591% [at 12.3 µM]"}]}
{"smiles": "CO[C@@H]1CN(C)C(=O)c2cc(NS(=O)(=O)c3ccccc3C)ccc2OC[C@@H](C)N(S(C)(=O)=O)C[C@@H]1C", "values": [{"measurement": "inhibition", "setting": "at 16.7 µM unless noted", "result": 23.9, "unit": "%"}]}
{"smiles": "C[C@@H]1CN([C@@H](C)CO)C(=O)c2cc(-c3ccccc3F)cnc2O[C@@H]1CN(C)Cc1cccc(F)c1", "values": [{"measurement": "inhibition", "setting": "at 16.7 µM unless noted", "result": 6.32, "unit": "%"}]}
{"smiles": "Cc1cccc(C)c1NC(=O)CN1CCN(c2ccc(F)cc2)CC1", "values": [{"measurement": "inhibition", "setting": "at 16.7 µM unless noted", "result": "-17.6% [at 12.3 µM]"}]}
{"smiles": "CC1CCCC(C)N1C(=O)CN1CCN(c2nc(-c3ccc(F)cc3)cs2)CC1", "note": "(centres undefined)", "values": [{"measurement": "inhibition", "setting": "at 16.7 µM unless noted", "result": "57.8% [at 12.3 µM] (active)"}]}
{"smiles": "O=C(COC(=O)C1CCCO1)Nc1nc(-c2ccc(F)cc2)cs1", "note": "(centres undefined)", "values": [{"measurement": "inhibition", "setting": "at 16.7 µM unless noted", "result": "-32.6% [at 12.3 µM]"}]}
{"smiles": "C[C@@H]1CN([C@@H](C)CO)S(=O)(=O)c2ccc(C#Cc3ccccc3F)cc2O[C@H]1CN(C)C(=O)c1ccc2c(c1)OCO2", "values": [{"measurement": "inhibition", "setting": "at 16.7 µM unless noted", "result": 48.7, "unit": "%"}]}
